# Assay outcomes: PubChem BioAssay, National Center for Advancing Translational Sciences (NCATS)
# AmpC inh detg: qHTS Inhibitors of AmpC Beta-Lactamase (assay with detergent) | P00811 | AmpC hydrolysis of nitrocefin, absorbance 480 nm, 0.01% Triton | Potency, µM (doses to about 114 µM), without a hit: at the highest dose activity change, negative = inhibition, hits mostly inhibitors | hit rate 0.041% among 370,000;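 also: 0% = no-compound wells and -100% = no-enzyme wells; nearly all actives have a fitted effect of over 25% in size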
# Target sequence (P00811 whole entry, looked up): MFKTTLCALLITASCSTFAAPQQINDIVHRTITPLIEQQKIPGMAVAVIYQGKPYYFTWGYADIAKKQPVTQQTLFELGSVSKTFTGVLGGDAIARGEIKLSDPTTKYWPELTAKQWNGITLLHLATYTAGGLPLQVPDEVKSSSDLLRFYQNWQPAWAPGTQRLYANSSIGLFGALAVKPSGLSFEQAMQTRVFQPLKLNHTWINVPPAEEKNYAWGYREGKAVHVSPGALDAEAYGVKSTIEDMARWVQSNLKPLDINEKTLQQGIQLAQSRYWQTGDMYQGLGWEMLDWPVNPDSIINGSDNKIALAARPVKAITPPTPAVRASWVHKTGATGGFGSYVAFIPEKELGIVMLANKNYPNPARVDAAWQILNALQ
#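 AmpC (5.3 nM in the dispensed reagent) in 20 mM phosphate pH 7.0 with 0.01% (detergent screen) or 0.0001% Triton X-100 was preincubated with compounds for 15 min at room temperature. Nitrocefin was then added from an 800 uM solution, and hydrolysis was followed at 480 nm.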
# Vaccinia mCherry: qHTS for Stage-Specific Inhibitors of Vaccinia Orthopoxvirus: mCherry Reporter Primary qHTS; hit rate 0.63% among 310,000; Vaccinia virus mCherry reporter infection, fluorescence; Potency, µM (highest dose often 36.5 µM), for inactives: at the top dose activity change, negative = inhibition, usual class: inhibitors; AID 720579, 2013; calls by dose curve; tested in A549 cells; also: nearly all actives have a fitted effect of over 35% in size
# Vaccinia Venus: qHTS for Stage-Specific Inhibitors of Vaccinia Orthopoxvirus: Venus Reporter Primary qHTS | AID 720580, 2013 | Vaccinia virus Venus reporter expression, fluorescence | hit rate 0.46% among 330,000 | Potency, µM (highest dose often 36.5 µM), inactives show at the highest dose activity change, negative = inhibition, hits mostly inhibitors; calls by dose curve; tested in A549 cells; also: nearly all actives have a fitted effect of over 30% in size
# AmpC no deterg: qHTS Inhibitors of AmpC Beta-Lactamase (assay without detergent). P00811. AmpC nitrocefin hydrolysis, absorbance 480 nm, 0.0001% Triton. Potency, µM (top dose mostly 57.1 µM), for inactives: at the highest dose activity change, negative = inhibition, usual class: inhibitors. hit rate 0.52% among 330,000. AID 485341, 2010;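 also: plate controls were no compound for no effect and no enzyme for full effect; nearly all actives have a fitted effect of over 20% in size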
#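 20 mM phosphate pH 7.0 + 0.01% (detergent screen) or 0.0001% Triton X-100; 5.3 nM AmpC reagent; cpd preinc 15 min RT; nitrocefin (800 uM stock) to start; A480 q20 s × 4 min; Activity was normalised to no-enzyme and no-compound control wells.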
# * hit, by the source's call; i = inactive; ? = inconclusive; · = not tested or not shown. A selection: hits, their analogues and other compounds. The true share with any hit is near 1.1%. Unless noted, calls follow the shape of the dose curve; as a rule, active = well fitted curve in the direction sought with a large enough effect; inconclusive = small, poorly fitted or top-dose-only effect, or another doubt; inactive = no such curve, though single readings can be large; an effect the other way counts as inactive or inconclusive. Unless noted, % is scaled to controls: 0 for no effect and ±100 for the full control effect; potency is read from the fitted curve at half-maximal effect.
SMILES,AmpC inh detg,Vaccinia mCherry,Vaccinia Venus,AmpC no deterg
COC(=O)[C@@H](NC(=O)C1CCCN(c2nc(C)c3ccc(C)cc3n2)C1)C(C)C (stereo partly drawn),·,-12%,-4%,·
CCOc1ccc(Nc2cc(C)nc(-n3nc(C)cc3C)n2)cc1,?,?,16µM*,43%
CCNc1sc(C(=O)c2cccs2)c(N)c1-c1nc2ccccc2s1,-17%,-19%,-18%,-36%
CN(C)c1ccc(/C=C/c2ccnc3cc(Cl)ccc23)cc1,·,-16%,47%,·
C[C@]12CCC3[C@@H](CC[C@@H]4C[C@H](O)CC[C@]34C)[C@@H]1CCC2=O (stereo partly drawn),?,i,-18%,57%
[N-]=[N+]=Nc1nc2c(N)ncnc2n1C1OC(CO)C(O)C1O (stereo not drawn),·,8.9µM*,13µM*,·
COc1ccc(/C=N/NC(=O)c2cc3c(OC)ccc(OC)c3[nH]2)cc1O,0%,7.1µM*,?,-22%
CCCCC(=O)NC(=S)Nc1ccc(S(=O)(=O)N2CCCC2)cc1,-11%,-24%,-14%,13µM*
Nc1ncnc2c1nc(Cl)n2C1OC(CO)C(O)C1O (stereo not drawn),·,?,-28%,·
O=C(Cn1nc(Cc2cccnc2)c2ccccc2c1=O)Nc1ccc(F)c(Cl)c1,5%,?,-19%,·
CC1CCN(Cc2c(C(=O)N/N=C/c3cc(Cl)ccc3O)nnn2-c2nonc2N)CC1,-11%,5µM*,?,-20%
CCNC(=S)N/N=C/c1cc(C)n(-c2ccc(Cl)cc2)c1C,1%,-7%,1%,28µM*
C#CCn1cc(/C=N/NC(=O)c2cc3ccccc3o2)c2ccccc21,?,-24%,14%,28µM*
Cc1ncc2c(c1CNC(=O)c1ccc3c(c1)OCO3)CCN(C(=O)c1cc3ccccc3n1C)C2,·,-7%,4%,·
CC(=O)O[C@H]1[C@H]2O[C@]23[C@@H]2CC[C@]4(O)C[C@@H](O)CC[C@]4(C)C2CC[C@]3(C)[C@H]1c1ccc(=O)oc1 (stereo partly drawn),3%,32µM*,0.032µM*,20%
Cc1ccn2c(=O)nc(SCC(=O)NCCc3ccccc3)nc2c1,?,-12%,-3%,32µM*
COc1ccc(/C=N/Nc2cc(C)nc(-n3nc(C)cc3C)n2)c(OC)c1,-8%,6.3µM*,?,214%
O=c1[nH]c(-c2ccccn2)nc(C(F)(F)F)c1Br,4%,11µM*,-17%,-16%
CN(c1ccccc1)S(=O)(=O)c1cccc(NC(=O)Nc2ccc(Cl)cc2C#N)c1,?,i,-9%,-32%
O=C(Cn1cncn1)NCC1Cc2cc(-c3ccsc3)cc(Cl)c2O1 (stereo not drawn),·,-14%,-13%,·
C(=Nc1ccc(/C=C/c2ccnc3ccccc23)cc1)c1ccco1,·,-18%,-16%,·
O=C(NN=C1CCCC1)c1cc(Br)ccc1O,?,·,·,7.9µM*
CCN(c1ccccc1)S(=O)(=O)c1ccc(Cl)c(NC(=O)Nc2ccc(Cl)cc2C#N)c1,1%,11µM*,10µM*,-47%
Cc1cc(C)c(C(=O)/C=C/c2cccc3ccccc23)c(=O)[nH]1,-10%,5µM*,8.9µM*,-31%
COc1cc(C2SCC(=O)N2CCCN(C)C)cc(OC)c1OC (stereo not drawn),-5%,·,-15%,0%
SMILES,AmpC inh detg,Vaccinia mCherry,Vaccinia Venus,AmpC no deterg
C[C@@H]1CN(Cc2ccc3c(c2)CN(Cc2cccn2-c2ccc(Cl)cn2)CCO3)C[C@H](C)O1,·,-16%,2%,·
COc1cccc(NC(=O)Cn2cc(C(=O)C3CC3)c3ccccc32)c1,?,i,-9%,28µM*
O=C(N/N=C1/CCSC1)c1cc(Br)ccc1O,-4%,11%,0%,-58%
O=C(c1ccc([N+](=O)[O-])s1)N1CCCc2ccccc21,-1%,10µM*,?,-10%
CN(Cc1c(C(=O)N/N=C/c2cccc(Cl)c2)nnn1-c1nonc1N)c1ccccc1,5%,·,·,14µM*
OC[C@H]1O[C@@H](O[C@H]2[C@H](O)[C@@H](O)[C@H](O)O[C@@H]2CO)[C@H](O)[C@@H](O)[C@@H]1O,·,i,0%,·
O=C(N/N=C/c1ccoc1)c1cc(Br)ccc1O,-8%,·,·,7.9µM*
COc1ccc(OC)c2[nH]c(C(=O)N/N=C/c3ccccc3O)cc12,?,?,?,-32%
CC1(C)S[C@@H]2[C@H](NC(=O)[C@H](N)c3ccccc3)C(=O)N2[C@H]1C(=O)OC1OC(=O)c2ccccc21 (stereo partly drawn),63µM*,i,-17%,0.22µM*
CCOC(=O)c1c(-c2ccc(-c3ccccc3)cc2)csc1NC(=O)CNCCN(C)C,-12%,10µM*,?,173%
CCN(CC)S(=O)(=O)c1ccc(N/N=C/c2ccc(O)cc2O)nc1,9%,4µM*,?,-4%
CCC(=O)NC(=S)Nc1ccc(S(=O)(=O)NC2CCCCC2)cc1,10%,-19%,-9%,13µM*
COc1ccc(CN2CCOc3ccc(C(O)c4cccnc4)cc3C2)c(OC)c1OC (stereo not drawn),·,-2%,8%,·
CC(C)c1c(C(=O)NCC(C)(C)N2CCOCC2)cnn1-c1nccc(-c2ccccc2F)n1,·,-11%,-8%,·
COc1cc(C)c(CN2CCc3nnc(C(C)NC(=O)c4cc(F)ccc4F)n3CC2)cc1C (stereo not drawn),·,-19%,-18%,·
c1ccc2[nH]c(CSc3nnc(-c4ccncc4)o3)nc2c1,-4%,·,?,-11%
CC1CN(CCNC(=O)C2CCCc3c2[nH]c2ccccc32)Cc2ccccc2O1 (stereo not drawn),·,-15%,-11%,·
CCC1C(=O)NCCN1Cc1ccc2c(c1)CN(Cc1cccn1-c1ccc(Cl)cn1)CCO2 (stereo not drawn),·,-20%,-4%,·
COc1ccc(CN2CCN(C(C)=O)CC2)cc1OC1CCN(C(=O)c2ccc3ccccc3n2)CC1,·,-4%,6%,·
CC(C)Cc1nc2cc(NS(=O)(=O)N(C)C)cc(C(=O)N3CCOCC3)c2n1C,·,-13%,-5%,·
COc1ccc(OC)c(-c2ccnc(-n3ncc(C(=O)NC(C)(C)CO)c3C3CC3)n2)c1,·,-14%,0%,·
CC[C@@H](C(=O)[C@@H](C)[C@@H](O)[C@H](C)[C@@H]1O[C@@H]([C@@H](CC)C(=O)O)CC[C@@H]1C)[C@H]1O[C@]2(C=C[C@@H](O)[C@]3(CC[C@@](C)([C@H]4CC[C@](O)(CC)[C@H](C)O4)O3)O2)[C@H](C)C[C@@H]1C,·,2.5µM*,11µM*,·
COc1ccc(NC(=O)Cn2cc(C(=O)C3CC3)c3ccccc32)cc1,0%,-22%,0%,-14%
COc1ccc(C2(C(=O)NCC3Cc4cccc(-c5cccnc5)c4O3)CCCC2)cc1 (stereo not drawn),·,-19%,-12%,·
